Among all 53,000 sequences or so, about 3,700 (7%) were called active.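 Rule for the calls: active = gene knockdowns whose robust z-score for IL-1 alpha signal is at least 2 or at most -2, so actives lie on both sides; inactive = the rest.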 This excerpt belongs to a sample that is enriched for actives.
Experiment: Components of the Cytosolic LPS Sensing Pathway: Gene Identification via Genome-wide siRNA Screen;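 note: robust z of the log signal after scaling to non-targeting control siRNA wells of the plate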
Details: RAW264.7 macrophages, IL-1a HTRF, actives lie on both sides, screened at 100 nM (by protocol), cells primed 5 h with Pam3CSK4 first
In short: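 Knockdown: 100 nM siRNA, 48h, RAW264.7. Stimulation: Pam3CSK4 5 h, then LipidA via TransIT-TKO 24 h. Output: supernatant IL-1a HTRF, negative-control-normalized, log robust z-score; viability by CellTiter-Glo.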
In the case of GCGUAUAAGCUCAGUAGACTT against Phlpp1, the z-score is reported as 1.06 (inactive).
For CGACAACAAUCUGGCCUAUTT against Ap2s1, the z-score was 2.09 (active).
With GGUCCACACCAGACAUCAATT against Wfdc5 the z-score was 0.263 (inactive).
For GGCUAAAACACUUAUCAAUTT against Poteg, the z-score was -2.32 (active).
With GCAUAAGGAUAUAGCAUUATT against Ctla4 the z-score was -0.72 (inactive).
With GGAGAAGCCAAAAGAAUGCTT against Xrn2 the z-score was -0.76 (inactive).
For GGAACAAGUACAUACUUAUTT against Frs2, the z-score was 2.09 (active).
In the case of GGGUCAGAGUUUUUCCAUCTT against Otog, the z-score is reported as 2.72 (active).
With GCAUGUAUAACAGACCCAUTT against Tex47 the z-score was 0.928 (inactive).
With GGAUGAGGGAACGUACAUUTT against Il18r1 the z-score was 5.74 (active).
For GCAACAAGUGUUGGACUCATT against Tob2, the z-score was -2.04 (active).
For GGGAGACUUCGAAUAUUUATT against Uroc1, the z-score was -0.183 (inactive).
For GCCGCUUAUAUGUAUCGCUTT against Adipoq, the z-score was 2.54 (active).
With “GCCUUUGGAAGUUCAGAACTT against Rnf216” the z-score was -1.07 (inactive).
In the case of GGGAAAAGUGACUAGGCUUTT against Ngb, the z-score is reported as -0.331 (inactive).
In the case of UGCUCUUGGGUUCUUAAAUTT against Olfr1466, the z-score is reported as -0.559 (inactive).
With GGAGUGCAGUACAAAGGACTT against Ahsa1 the z-score was 0.872 (inactive).
With GGAUCAACGAGGUAAAGUCTT against Itga8 the z-score was 0.101 (inactive).
For “GCAUCAAUUCCCAAACCUUTT against Selenov”, the z-score was -0.0263 (inactive).
In the case of GGCAGAUACUUCUCUGGAGTT against Sdc4, the z-score is reported as -0.498 (inactive).
In the case of GCUACAGGGAAGUAUUGAATT against Apc, the z-score is reported as 2.05 (active).
In the case of GUUCCCUGCCUGGCAGAAUTT against Foxd2, the z-score is reported as 3.8 (active).
With GGCUCUCAACUAAAGCAGCTT against Snu13 the z-score was -1.18 (inactive).
In the case of GCCACCUCCUACCAAAUGUTT against Sprr4, the z-score is reported as -1 (inactive).
With GCUACGCAAUAAGACCACATT against Lamc3 the z-score was 2.25 (active).
With GGGCUACUACAAUGAGUACTT against Phospho1 the z-score was 0.412 (inactive).
For CGAGAUCAUCUCAAAUAUCTT against Man2a1, the z-score was -0.0408 (inactive).
In the case of GCUCUGAAAUGUCUCUCCATT against H2-D1, the z-score is reported as -0.613 (inactive).
For GGACAUCCAGACCAAUGUCTT against Psmd8, the z-score was 1.1 (inactive).
In the case of CCAUCAACCCAUCAUGUGCTT against Pitpnc1, the z-score is reported as -1.25 (inactive).
In the case of CGAAUGACCUCGAUAGCUGTT against Gm5082, the z-score is reported as 0.195 (inactive).
In the case of CCAUUACUUCUGUGACCUCTT against Olfr32, the z-score is reported as -0.289 (inactive).
With GCAGAGGAGUGAAUAGAUATT against Dtx3l the z-score was 0.45 (inactive).
In the case of GGAAGAAAGUGAAGAAGAGTT against Cdr1os, the z-score is reported as -0.387 (inactive).
For GCAAAUCCCAGCUCAAUGUTT against Zfp810, the z-score was -1.65 (inactive).
In the case of GCACCUCUGACAAGGUUCUTT against Plin1, the z-score is reported as 2.65 (active).
For GGAUUGAAACAGAUGAGAGTT against Gtf2e1, the z-score was 0.833 (inactive).
With GUAAAAUGUUCACUAAAGCTT against Olfr1248 the z-score was -1.14 (inactive).
For GGAAAUAAACCACCUCUUCTT against Olfr437, the z-score was 2.36 (active).
For GGAAAAUGCUGUCCAGUGGTT against Rdh11, the z-score was -0.858 (inactive).
For GGUUGCGUGUGGUUACUAUTT against Herc4, the z-score was 0.161 (inactive).
For GGAUUUUCGAUUCUCUUACTT against Glg1, the z-score was 2.25 (active).
For CCGAUCAUUAUGAGCAUACTT against Nxf7, the z-score was -1.76 (inactive).
For GGUGGACUUGUACCUCUUCTT against Tnks, the z-score was -0.0808 (inactive).
With GGCUUUGUCUUGAAUGGCUTT against Adgre1 the z-score was -1.11 (inactive).
With GCUGAUGGACUCAAGAAAGTT against Zbed5 the z-score was -0.805 (inactive).
For GGUACUGCUAUGAGAAACUTT against Adam22, the z-score was 0.224 (inactive).
In the case of GGUUCAGGUUCUUCUAAAATT against Cd109, the z-score is reported as 1.42 (inactive).
In the case of GCUUCUGAUUAACCUCCAGTT against Olfr1390, the z-score is reported as -1.49 (inactive).
For GGCUUACGUGGUGUGCACUTT against Galr1, the z-score was 0.345 (inactive).
In the case of GGCCAUCCAAGCAUGAGUUTT against Rbfa, the z-score is reported as 1.37 (inactive).
For GGAGUAUGAUUCAGAAAUGTT against Scn11a, the z-score was -0.607 (inactive).
With “GCCUUUUGAUGCUUCCUCUTT against Rusf1” the z-score was -0.696 (inactive).
In the case of GCUGAACAUUAGCUUCAAUTT against Lrrc9, the z-score is reported as -1.42 (inactive).
With CCAUGUUUUUAUAGCUCUUTT against Sidt2 the z-score was 1.49 (inactive).
For CGUGUGAAGAAAAUUGAUGTT against Mmp27, the z-score was 0.568 (inactive).
With GCGGCAAGAUUAAUAAGUCTT against Mpzl1 the z-score was 0.798 (inactive).
In the case of GGAAAUUCGUGCAUGAAGATT against Sgsm2, the z-score is reported as -1.31 (inactive).
In the case of GGCUCAAGGUUUUCUCUACTT against Olfr710, the z-score is reported as -0.0341 (inactive).
With GGGUGUCAUCCUUAUCCUGTT against Olfr655 the z-score was -0.0528 (inactive).
With CGUGUACCAGCUACCUAAGTT against Phc2 the z-score was -1.31 (inactive).
With GGAAUGUAAGAACCCUUGCTT against Adam19 the z-score was 1.77 (inactive).
With AAAAGAUGCAUGUCUCCUUTT against Hbq1a the z-score was -1.76 (inactive).
With GGACAAGGCAACACAUACCTT against Csnk1a1 the z-score was 2.58 (active).
For GGUAGCUGUUUAGGACAAUTT against Arl6ip5, the z-score was 3.79 (active).
With GCAGAGGAUAUAAAACAAGTT against Pde2a the z-score was -0.86 (inactive).
With CCAUAUGUCCUGUUUAAGATT against Grik2 the z-score was 0.304 (inactive).
With GGGCAUGAUUUUCACUUCCTT against Gpr150 the z-score was 0.79 (inactive).
With GGCUAGUUUUCUCUUAAAUTT against Usp1 the z-score was -3.12 (active).
In the case of CGACCUGACUUUUCUUAGGTT against Dynlrb2, the z-score is reported as 0.855 (inactive).
With GGAAAAUUGGCCAAAAUAATT against Pdcl the z-score was -0.0308 (inactive).
In the case of GGGACAACACUCUUUUACUTT against Nab2, the z-score is reported as 0.696 (inactive).
With GGUACUGACGCAUCUGAGGTT against Spata5l1 the z-score was 1.53 (inactive).
For GGCUCAGUCCCAUCAGCAUTT against Gdf7, the z-score was 0.524 (inactive).
For GGAUCUUUUCCAAAGAAAUTT against Dusp10, the z-score was -0.409 (inactive).
With GGAGGACUUAGAGAGUAUGTT against Ctdp1 the z-score was -0.595 (inactive).
For CCUCAAUGAAGACCCAUUATT against Kif1b, the z-score was -1.35 (inactive).
With CCAGAGGUCUCUAUUAAGATT against Cad the z-score was -0.0939 (inactive).
With GCAUAAACUAACCACUUAGTT against Evi2b the z-score was -1.77 (inactive).
For GGAGACCUGGCAAAUGUAATT against Dctn5, the z-score was 0.884 (inactive).
With GGGCAAUUUGGAGCUUACCTT against Erbb2 the z-score was -0.952 (inactive).
With “GGAAUAGUGGCUUCUUUUATT against Rsph3a” the z-score was -0.00182 (inactive).
For GGUAAACUCAAGUUUUCAGTT against Inpp5j, the z-score was 2.36 (active).
In the case of GGCAUCCAGACAAGUGAUGTT against Zer1, the z-score is reported as 0.699 (inactive).
With GUCAAGAAUAUUAUGACCCTT against Vamp8 the z-score was 0.516 (inactive).
For GCCCUUUUCAUUCUCCAGATT against Zdhhc25, the z-score was 4.39 (active).
For GGAUGAUGCCCGAAAGAACTT against Zfp536, the z-score was -4.55 (active).
For UAACUGGGCUCACGUUGACTT against Pou2f1, the z-score was 0.47 (inactive).
For GGAAUUCCUUCGUUUCCUUTT against Usp2, the z-score was 1.64 (inactive).
For GGAUUACCUAAAUUUAGGATT against Hfm1, the z-score was 0.14 (inactive).
For GCCGCUACACAUCAAACCATT against Zc3h3, the z-score was -0.336 (inactive).
In the case of CCCUGGAUUGAGGAUCGUUTT against Mrgpra8, the z-score is reported as -1.14 (inactive).
In the case of GGUGCAUGCACUGAAGAAGTT against Mpv17, the z-score is reported as 1.39 (inactive).
For GUUACAGCUGCCUUUGUUUTT against Olfr893, the z-score was -2.49 (active).
For CCCUUGAUUAAGUGGAUUATT against Tgfa, the z-score was 1.19 (inactive).
In the case of GGAGACUGUAGACUUAAAGTT against Rnf25, the z-score is reported as -1.24 (inactive).
For GGUAAAGUUGCUUAAUUAGTT against Msl3l2, the z-score was 0.944 (inactive).
In the case of CCCAUACUAAAAUUGUUGATT against Adam29, the z-score is reported as 0.253 (inactive).
In the case of GCAGGGAUCUGGAUUUAAUTT against Arf5, the z-score is reported as 3.37 (active).
For AAUCUUUUCGUGAAGGCACTT against Zfp948, the z-score was 0.84 (inactive).
With GGUAGAUCCUAUCCUGUCUTT against Foxo4 the z-score was -2.57 (active).
For CCAAAGAUGCUCCUCACCUTT against Olfr197, the z-score was -0.158 (inactive).
In the case of CGGAAAUGUAAGUACUUUATT against Taf13, the z-score is reported as 2.25 (active).
With GGAUAAUUAUAGGAAGAGCTT against Ncapd3 the z-score was -0.507 (inactive).
With GCUUGAUUAGGUAGGAAUATT against Stk32a the z-score was -0.388 (inactive).
In the case of GGUUUUCUCGCUCAGACCATT against Wt1, the z-score is reported as 0.352 (inactive).
With GGAGUUGUUGUGCUUUUAATT against Tmem45a the z-score was 3.02 (active).
In the case of GCUCAAAUGUUCUAAAAGCTT against Acmsd, the z-score is reported as -0.332 (inactive).

From PubChem BioAssay AID1508600 (Functional Genomics Laboratory (NCATS/FGL), 2020)
